FUS suppressor = FUS proteinopathy suppression in yeast; S. cerevisiae FUS-expressing, growth rescue, OD600, 24 h; Potency, µM (top dose mostly 76.6 µM), hits mostly activators; 0.24% of 390,000 active; AID 1347120;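 also: potency is read from the fitted curve at half-maximal effect; plate controls were DMSO vehicle for no effect and reference control for full effect; nearly all actives have a fitted effect of over 55% in size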
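Cultures pregrown in 2.5% raffinose medium are shifted to minimal medium containing 2% galactose to express toxic FUS. Compounds are tested at several concentrations. After 24hr at 30C, growth is quantified at 600 nm absorbance.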
CCT modulator = changes cytosolic chaperonin activity. purified chaperonin ATPase assay, HTRF ADP detection, 30 min. activity change, % (concentration not given with the values), hits read low. 0.3% of 360,000 active. AID 651819; in the data active = activity change below about -30%; also: % is scaled to controls: 0 for no effect and ±100 for the full control effect
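First, chaperonin was dispensed at 40 nM or 20 nM final depending on batch activity. Next, compounds were pinned at 76 uM and ATP added at 10 uM. After 30 min at 37 °C, ADP detection reagents ran 30 min at ambient temperature.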
TDP-43 yeast inh = TDP-43 toxicity inhibition in yeast; Potency, µM (series often up to 46.1 µM), for inactives: at the highest dose growth rescue (activation), actives largely listed as activators; TDP-43 expressing yeast growth rescue, BacTiter-Glo, 24 h; 1.8% of 410,000 active; also: potency is read from the fitted curve at half-maximal effect; % of control where 0% means no effect; nearly all actives have a fitted effect of over 50% in size
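Readout is BacTiter-Glo luminescence of cell growth, so inhibitors register as activators. TDP-43-expressing yeast at OD600=0.02 in galactose medium, after raffinose pregrowth to mid-log, were incubated with compound for 24 hr at 30 deg C.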
Mm-Cpn inhibitor = inhibitors of Methanococcus maripaludis chaperonin TRiC (MmCpn); purified Mm-Cpn ATPase, ADP Transcreener TR-FRET; Potency, µM (series often up to 76.9 µM), for the others: top-dose activity, negative = inhibition, hits mostly inhibitors; 0.031% of 330,000 active; also: potency is read from the fitted curve at half-maximal effect; % is scaled to controls: 0 for no effect and ±100 for the full control effect; nearly all actives have a fitted effect of over 80% in size
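ATP (10 uM final) was added to archaeal chaperonin (25 nM final) after 10 min exposure to test compound at 37°C; after 30 min further incubation, ADP was detected by competitive TR-FRET.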
Abeta rescue = restores growth of yeast expressing A-beta42 peptide | yeast expressing A-beta42, growth rescue, OD600, 48 h; response scale: 0% DMSO, 100% iron-clioquinol control | Potency, µM (doses to about 46.1 µM), most hits filed as activators | 0.063% of 410,000 active | AID 1347071; also: potency is read from the fitted curve at half-maximal effect; nearly all actives have a fitted effect of over 55% in size
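Growth rescue measured by 600 nm absorbance after 48 h yeast culture at 30 C with compound. Values normalized between DMSO and an equimolar ferric chloride plus clioquinol control.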
aSyn rescue = rescues yeast growth from alpha-synuclein toxicity; Yeast expressing alpha-synuclein, growth rescue, BacTiter-Glo, 24 h; Potency, µM (top dose mostly 46.1 µM), inactives show at the highest dose growth rescue (activation), most hits filed as activators; 0.14% of 370,000 active; AID 652106; also: potency is read from the fitted curve at half-maximal effect; % of control where 0% means no effect; nearly all actives have a fitted effect of over 65% in size
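Rescue of yeast growth: cells expressing toxic alpha-synuclein, induced in galactose at OD600 0.02, incubated with compound 24 h at 30 C. ATP luminescence quantified growth; inhibitors of toxicity appear as activators.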
Starred values were filed as active, the others as inactive; i = inactive; ? = inconclusive; . = not tested or not shown; [ ] = another dose, or the depositor's remark. A selection: hits, their analogues and other compounds. The true share with any hit is near 2.3%. Unless noted, calls follow the shape of the dose curve; as a rule, active = well fitted curve in the direction sought with a large enough effect; inconclusive = small, poorly fitted or top-dose-only effect, or another doubt; inactive = no such curve, though single readings can be large; an effect the other way counts as inactive or inconclusive.

SMILES	FUS suppressor	CCT modulator	TDP-43 yeast inh	Mm-Cpn inhibitor	Abeta rescue	aSyn rescue
Cc1ccc(C(=O)N2CCC(c3c[nH]c4ccccc34)(c3c[nH]c4ccccc34)CC2)cc1	i	.	9%	.	i	.
COc1ccc(N2CCN(C(=O)c3cnn(-c4ccc(OC)cc4)c3C3CCN(C(=O)OC(C)(C)C)CC3)CC2)cc1	i	.	12%	.	i	.
C[C@H](NC(=O)c1ccccc1)C(=O)Nc1nc(-c2ccccn2)cs1	i	-1	20%	0%	i	6%
COc1cccc(CN2CC(C(=O)N(C)CCc3ccccc3)CCC2=O)c1 (configuration not stated)	i	-1	4%	0%	i	8%
Cc1nn(C)c2c1c(-c1ccccc1)cc(=O)n2C(C)C(=O)NCCc1ccc(Cl)cc1 (configuration not stated)	?	.	22µM*	.	i	.
Cc1cc(C)c2c(CCl)cc(=O)oc2c1	i	2	7.1µM*	1%	i	0%
CCCC(=O)Nc1nc(-c2ccccc2)ns1	.	-2	16µM*	0%	i	-24%
Cc1ccc(NC(=S)NCc2ccc3c(c2)OCO3)cc1	i	1	22µM*	-1%	i	-3%
Cc1noc(C)c1COc1ccccc1C(=O)N1CCN(S(=O)(=O)c2cccc(Cl)c2)CC1	i	-1	2%	0%	i	0%
COc1cc2cc(C(=O)N3CCc4ccccc4C3)[nH]c2cc1OC	i	-2	5%	0%	i	7%
CCn1cc(C(=O)N2CCN(c3cccc(C(F)(F)F)c3)CC2)c2cc(OC)c(OC)cc2c1=O	?	.	10%	.	i	.
O=C(NCc1ccccn1)C1Nc2ccc(OC(F)(F)F)cc2C2C=CCC12 (configuration not stated)	i	2	18µM*	.	i	-3%
CN(C)c1ccc(/C=C/c2c(F)cnc3ccccc23)cc1	.	.	.	.	.	1%
O=C(c1ccco1)N(Cc1ccc([N+](=O)[O-])cc1)c1ccc(Cl)cc1	i	-2	22µM*	1%	i	10%
COCCn1c(CN2CCN(c3cccc(Cl)c3)CC2)nc2c1c(=O)n(C)c(=O)n2C	i	-1	27%	0%	i	8%
COc1ccc(-c2ccnc3nc(N4CCN(c5ccccc5)CC4)nn23)cc1	i	-2	14µM*	-4%	i	1%
S=C(Nc1ccc(Cl)c(Cl)c1)N1CCCC1	i	-3	3.2µM*	-1%	i	-6%
COc1ccc(C(=O)NC(=S)NNC(=O)c2ccco2)cc1	i	-1	-22%	-1%	?	10%
CCOc1ccc(NS(=O)(=O)c2ccc3[nH]c4c(c3c2)CCCCC4)cc1	i	.	18µM*	.	i	.
O=C(OCc1cn(Cc2ccccc2F)nn1)N1CCCC1	i	.	.	.	.	.
Cc1ccc(C(=O)N/C(=C/c2ccco2)C(=O)Nc2cccc(C)c2)cc1	32µM*	1	5%	-4%	i	9%
CCOC(=O)c1sc(Nc2nc3cc4c(cc3s2)OCO4)cc1C	i	0	19%	-17%	i	4%
Cc1cc(C)nc(NC(=S)N2CCN(c3ncc(C(F)(F)F)cc3Cl)CC2)c1	i	.	.	.	.	.
O=C(Nc1ccc(Oc2ccccc2)cc1)C1CCN(c2ncccn2)CC1	i	1	0%	0%	i	0%
COc1ccc(CNCc2ccncc2)cc1OC	i	-65*	17%	-3%	i	0%
SMILES	FUS suppressor	CCT modulator	TDP-43 yeast inh	Mm-Cpn inhibitor	Abeta rescue	aSyn rescue
CCCCC(=O)N1CCN(C(=O)c2ccc3nc(C)n(C4CCCC4)c3c2)CC1	i	.	.	.	.	.
C=CCN(c1ccccc1)S(=O)(=O)c1cccc(C(=O)Nc2ccc(N3CCOCC3)cc2)c1	i	-5	14µM*	0%	i	1%
Cc1ccccc1NC(=O)O[C@H]1CC[C@@]23CCCN2C(=O)CCC[C@H]3[C@H]1C	i	.	.	.	.	.
CCn1nc(C)c2c(-c3ccccc3)cc(=O)n(C(C)C(=O)NCCc3ccc(Cl)cc3)c21 (configuration not stated)	?	.	22µM*	.	i	.
Ic1ccc(Nc2nc(NCCN3CCOCC3)nc(N3CCOCC3)n2)cc1	.	.	.	.	.	2%
CN(CC(=O)Nc1ccc(Cl)c(C(F)(F)F)c1)C(=O)C1CC(=O)N(c2ccc3c(c2)OCCO3)C1 (configuration not stated)	i	0	15%	.	i	6%
S=c1nc(-c2cccc(Cl)c2)[nH][nH]1	i	-2	-8%	-18%	i	-11%
O=C(N1CCc2ccccc2C1)n1cc(C(O)(c2ccccc2)c2ccccc2)nn1	i	.	.	.	.	.
Brc1ccc2nc(-c3ccncc3)c(NC3CCCC3)n2c1	i	-36*	-2%	-1%	i	7%
CCOc1cc(-c2nc3ccccc3s2)ccc1O	i	0	13µM*	-15%	i	3%
CN(C)c1ccc(/C=C/c2ccnc3ccccc23)c(N)c1	.	.	.	.	.	-5%
Cc1ccccc1N(C)C(=O)C1CCCN(c2ncnc3c2nc2n3CCCCC2)C1 (configuration not stated)	i	-1	17%	-1%	i	2%
Cc1ccc(C(=O)c2ccc(O)cc2)cc1C	i	-3	18µM*	1%	i	0%
O=C(Oc1c(Cl)cc(Cl)c2ccccc12)N1CCCC1	i	-2	13µM*	1%	i	0%
CS(=O)(=O)c1ccc(C(=O)OCc2nnc(-c3ccc(Cl)cc3)o2)cc1[N+](=O)[O-]	?	-6	18µM*	1%	i	-24%
CCCNC(=O)CN1C(=O)COc2ccc(S(=O)(=O)N3CC(C)CC(C)C3)cc21 (configuration not stated)	i	-46*	11%	-1%	i	1%
CCCCc1ccc(NC(=S)N2CCCC2)cc1	i	1	21%	-3%	11µM*	-18%
FC(F)(F)c1cc(-c2ccco2)nc(NCc2cccs2)n1	i	-1	20µM*	-2%	i	-11%
Cc1cccc(Nc2nc(N3CCOCC3)nc(N3CCOCC3)n2)c1	i	1	?	1%	i	1%
Cc1ccc2oc(/N=C(\N)NC(=O)C3CC3)nc2c1	i	-1	20µM*	3%	i	-28%
CCOC(=O)c1ccc(NC(=O)c2nn(CC)cc2Br)cc1	i	0	14%	0%	i	-18%
OC(c1ccccc1)c1nc(-c2ccccc2)cs1 (configuration not stated)	i	0	0%	.	i	5%
O=S(=O)(Nc1ccccn1)c1ccc(-n2cccn2)cc1	i	-82*	-2%	1%	i	0%
COc1ccc(-n2c(SCc3nc4ccccc4[nH]3)nc3ccccc3c2=O)cc1	35µM*	.	.	.	.	.
O=C(CSc1nnc(SCc2cccc3ccccc23)s1)Nc1ccccc1-c1ccccc1	i	.	.	.	.	.
O=C(OCc1cc(=O)n2ccsc2n1)c1ccc(OC(F)F)cc1	i	-1	7.1µM*	0%	i	7%
CN(C)c1ccc(/C=C/c2ccnc3ccccc23)cc1C=O	.	.	.	.	.	3%

Source: PubChem (National Center for Advancing Translational Sciences (NCATS))
